Laboratory results from PubChem BioAssay (NCATS).
Where “and” joins values, the source holds several entries; their conditions need not be identical. Equal entries are not always repeated. Inconclusive results are not listed. Calls of active or inactive are those of the source. Calls come from the whole dose curve; as a rule, active = well fitted cell-killing curve with a large enough effect; inconclusive = small, poorly fitted or top-dose-only effect, or effect the other way; inactive = no such curve, though single readings can be large or run the other way.

What was measured:
[1] = Quantitative High-Throughput drug screen in 47 multiple myeloma cell lines against the NCATS MIPE library collection: SKMM1_PLB cell viability assay (AID 1919863); conditions: SKMM1 myeloma viability, CellTiter-Glo ATP, 48 h; viability: hits give low values; note: nearly all actives have a fitted effect of over 35% in size
Outline: (§1)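 Cells were exposed to library compounds for 48 hours, after which ATP was measured by CellTiter-Glo. Signal was taken as median relative luminescence units.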

[2] = Quantitative High-Throughput drug screen in 47 multiple myeloma cell lines against the NCATS MIPE library collection: U266_ATCC cell viability assay (AID 1919864); note: nearly all actives have a fitted effect of over 35% in size
Outline: as §1

[3] = Quantitative High-Throughput drug screen in 47 multiple myeloma cell lines against the NCATS MIPE library collection: XG6_PLB cell viability assay (AID 1919865); note: nearly all actives have a fitted effect of over 40% in size
Outline: as §1

[4] = Quantitative High-Throughput drug screen in 47 multiple myeloma cell lines against the NCATS MIPE library collection: VP6_DJ cell viability assay (AID 1919867); note: nearly all actives have a fitted effect of over 40% in size
Outline: as §1

[5] = Quantitative High-Throughput drug screen in 47 multiple myeloma cell lines against the NCATS MIPE library collection: PE2_PLB cell viability assay (AID 1919869); note: nearly all actives have a fitted effect of over 35% in size
Outline: as §1

[6] = Quantitative High-Throughput drug screen in 47 multiple myeloma cell lines against the NCATS MIPE library collection: OPM2_DSMZ cell viability assay (AID 1919872); note: nearly all actives have a fitted effect of over 30% in size
Outline: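 Luminescent ATP measurement with CellTiter-Glo gives viability, scaled between DMSO-only wells (100%) and media-only wells (0%). Cells, 500 per well, faced library compounds for 48 hours at 37C.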

[7] = Quantitative High-Throughput drug screen in 47 multiple myeloma cell lines against the NCATS MIPE library collection: XG1_PLB cell viability assay (AID 1919866); note: nearly all actives have a fitted effect of over 35% in size
Outline: as §1

[8] = Quantitative High-Throughput drug screen in 47 multiple myeloma cell lines against the NCATS MIPE library collection: RPMI8226_ATCC cell viability assay (AID 1919871); note: nearly all actives have a fitted effect of over 30% in size
Outline: as §1

[9] = Quantitative High-Throughput drug screen in 47 multiple myeloma cell lines against the NCATS MIPE library collection: UTMC2_PLB cell viability assay (AID 1919868); conditions: CellTiter-Glo ATP luminescence, 48 h; viability (% of DMSO control): at 45.8 µM (top of the series); note: nearly all actives have a fitted effect of over 55% in size
Outline: as §1

[10] = Quantitative High-Throughput drug screen in 47 multiple myeloma cell lines against the NCATS MIPE library collection: PCM6_Riken cell viability assay (AID 1919870); note: nearly all actives have a fitted effect of over 30% in size
Outline: as §1
Potency is the fitted concentration of half-maximal effect.

COc1ccc(-c2ccc3c(N4CCOC[C@H]4C)nc(N4CCOC[C@H]4C)nc3n2)cc1CO
active: Potency [1] 0.0148 µM | Potency [2] 0.0074 µM | Potency [3] 0.0148 µM | Potency [4] 0.0066 µM | Potency [5] 0.0148 µM | Potency [6] 0.0209 µM

CCOC(=O)N1CCC(=C2c3ccc(Cl)cc3CCc3cccnc32)CC1
active: Potency [1] 20.9 µM

CNC(=O)c1ccc(C)c(-n2c(C)cc(OCc3ccc(F)cc3F)c(Br)c2=O)c1
inactive: viability [1] 116% | Potency [2] | Potency [8] | Potency [6]
active: Potency [3] 16.6 µM | Potency [7] 6.62 µM | Potency [4] 16.6 µM

CCC(C)(C)C(=O)O[C@H]1C[C@@H](C)C=C2C=C[C@H](C)[C@H](CC[C@@H]3C[C@@H](O)CC(=O)O3)[C@H]21
active: Potency [1] 18.7 µM | Potency [3] 18.7 µM | Potency [7] 9.35 µM | Potency [4] 16.6 µM | Potency [9] 14.8 µM

COc1ccc2c3n(c(=NC(=O)c4cccnc4)nc2c1OC)CCN3
active: Potency [1] 0.148 µM | Potency [3] 0.59 µM | Potency [7] 1.48 µM | Potency [4] 1.48 µM | Potency [9] 3.32 µM | Potency [5] 11.8 µM

COc1cc(Nc2ncc3c(n2)-c2ccc(Cl)cc2C(c2c(F)cccc2OC)=NC3)ccc1C(=O)O
inactive: viability [1] 78.9% | Potency [2]

CC(C)(Sc1ccc(CCN(CCCCC2CCCCC2)C(=O)NC2CCCCC2)cc1)C(=O)O
active: Potency [1] 14.8 µM | Potency [2] 16.6 µM | Potency [8] 4.18 µM
inactive: Potency [3] | Potency [7] | Potency [4]

O=C(O)[C@@H](c1ccc(OCc2ccc3ccccc3n2)cc1)C1CCCC1
active: Potency [7] 5.26 µM | Potency [4] 5.9 µM
inactive: viability [1] 106% | Potency [2] | Potency [10] | Potency [6]

CCc1cncnc1N1CCN(Cc2nc3ccc(C(F)(F)F)cc3[nH]2)CC1
active: Potency [1] 18.7 µM | Potency [2] 6.62 µM | Potency [7] 10.5 µM | Potency [6] 9.35 µM

N#Cc1ccc(C(c2ccc(C#N)cc2)n2cncn2)cc1
inactive: Potency [5]
active: Potency [1] 6.62 µM | Potency [2] 16.6 µM | Potency [4] 16.6 µM | Potency [8] 5.9 µM | Potency [6] 9.35 µM

COc1nc(-c2ccc3c(c2)OCO3)n(-c2ccc(NC(=O)CSc3ccccc3)cc2)n1
active: Potency [2] 5.26 µM
inactive: viability [1] 123% | Potency [3] | Potency [7] | Potency [10] | Potency [6]

O=C(O)COCCN1CCN(C(c2ccccc2)c2ccc(Cl)cc2)CC1 (stereo unspecified)
inactive: viability [1] 122% | Potency [2] | Potency [3] | Potency [7] | Potency [4] | Potency [9] | Potency [6]

O=C1CCC(N2C(=O)c3ccccc3C2=O)C(=O)N1 (stereo unspecified)
inactive: Potency [3] | Potency [5] | Potency [6]
active: Potency [1] 23.5 µM | Potency [2] 18.7 µM | Potency [7] 3.72 µM

COc1ccc(C2=N[C@H](c3ccc(Cl)cc3)[C@H](c3ccc(Cl)cc3)N2C(=O)N2CCNC(=O)C2)c(OC(C)C)c1
active: Potency [1] 5.9 µM | Potency [2] 20.9 µM | Potency [3] 2.64 µM | Potency [8] 20.9 µM
inactive: Potency [6]

Fc1ccc(Cl)cc1-c1nc(Nc2ccncc2)c2nccnc2n1
inactive: viability [1] 120% | Potency [2] | Potency [7] | Potency [8] | Potency [6]
active: Potency [3] 3.32 µM | Potency [5] 7.43 µM | Potency [10] 5.9 µM

Cc1c(CN2CCN(C(=O)C(C)C)CC2)sc2c(N3CCOCC3)nc(-c3cnc(N)nc3)nc12
active: Potency [1] 0.148 µM | Potency [2] 0.372 µM | Potency [3] 0.132 µM | Potency [7] 0.0662 µM | Potency [4] 0.105 µM | Potency [5] 0.0662 µM | Potency [10] 0.235 µM | Potency [8] 0.0296 µM | Potency [6] 0.118 µM

CCCC(CCC)C(=O)O
active: Potency [3] 26.4 µM | Potency [7] 20.9 µM | Potency [4] 18.7 µM
inactive: viability [1] 126% | Potency [5] | Potency [8] | Potency [6]

CCC(=O)N[C@H]1CC[C@H](C(=O)N(C)c2ccc(-c3nc4ccccc4o3)cc2)C1
active: Potency [3] 8.33 µM | Potency [7] 6.62 µM | Potency [4] 14.8 µM | Potency [5] 13.2 µM
inactive: viability [1] 132% | Potency [6]

Nc1nc2[nH]cc(CCc3ccc(C(=O)N[C@@H](CCC(=O)O)C(=O)O)cc3)c2c(=O)[nH]1
inactive: Potency [3] | Potency [7] | Potency [6]
active: Potency [1] 5.26 µM | Potency [8] 0.264 µM

Cc1cc2c(C(C)C)c(O)c(O)c(C=O)c2c(O)c1-c1c(C)cc2c(C(C)C)c(O)c(O)c(C=O)c2c1O
active: Potency [1] 29.6 µM | Potency [3] 7.43 µM | Potency [7] 8.33 µM | Potency [4] 5.9 µM | Potency [5] 5.9 µM | Potency [10] 6.62 µM | Potency [8] 20.9 µM | Potency [6] 18.7 µM

OCCn1cc(-c2cnc3nnn(Cc4ccc5ncccc5c4)c3n2)cn1
active: Potency [1] 16.6 µM
inactive: Potency [3] | Potency [7] | Potency [5] | Potency [8]

CCn1cc(C(=O)O)c(=O)c2cc(F)c(N3CCNC(C)C3)c(F)c21 (stereo unspecified)
inactive: viability [1] 140% | Potency [3] | Potency [7] | Potency [4] | Potency [5] | Potency [10] | Potency [8] | Potency [6]

CC(c1cc2ccccc2s1)N(O)C(N)=O (stereo unspecified)
active: Potency [4] 3.32 µM
inactive: viability [1] 118% | Potency [3] | Potency [7] | Potency [10] | Potency [8] | Potency [6]

N[C@@H]1CONC1=O
inactive: viability [1] 132% | Potency [3] | Potency [7] | Potency [5] | Potency [8] | Potency [6]
active: Potency [4] 20.9 µM

NC(=O)c1ccc(-c2nc(-c3ccc4c(c3)OCCO4)c(-c3ccccn3)[nH]2)cc1
inactive: viability [1] 112%
active: Potency [3] 8.33 µM | Potency [4] 23.5 µM | Potency [6] 14.8 µM

CCN(CC)CCCC(C)Nc1ccnc2cc(Cl)ccc12 (stereo unspecified)
inactive: viability [1] 95.1% | Potency [8] | Potency [6]
active: Potency [3] 10.5 µM | Potency [7] 10.5 µM | Potency [4] 11.8 µM | Potency [10] 10.5 µM

COc1c(Cl)cc2c([nH]c3cnccc32)c1NC(=O)c1cccnc1C
inactive: Potency [8] | Potency [6]
active: Potency [1] 6.62 µM | Potency [3] 0.166 µM | Potency [7] 0.372 µM | Potency [5] 3.32 µM | Potency [10] 1.66 µM

c1ccc([C@H]2CN3CCSC3=N2)cc1
inactive: viability [1] 159% | Potency [5] | Potency [6]
active: Potency [3] 23.5 µM | Potency [7] 16.6 µM

CN[C@@H](C)C(=O)N[C@H]1CCCC[C@H]2CC[C@@H](C(=O)N[C@@H](c3ccccc3)c3cn(CCCCc4ccc(CCCCn5cc([C@@H](NC(=O)[C@@H]6CC[C@@H]7CCCC[C@H](NC(=O)[C@H](C)NC)C(=O)N76)c6ccccc6)nn5)cc4)nn3)N2C1=O
inactive: Potency [6]
active: Potency [1] 0.0037 µM | Potency [3] 20.9 µM | Potency [7] 23.5 µM | Potency [4] 18.7 µM | Potency [5] 18.7 µM

NC(=O)C1CCCc2c1[nH]c1ccc(Cl)cc21 (stereo unspecified)
active: Potency [3] 20.9 µM | Potency [7] 16.6 µM | Potency [4] 3.32 µM | Potency [5] 16.6 µM
inactive: viability [1] 110% | Potency [8] | Potency [6]

COc1ccc(CCN2CCN(CCCc3ccccc3)CC2)cc1OC
inactive: viability [1] 104% | Potency [7] | Potency [5] | Potency [10] | Potency [8]
active: Potency [3] 4.69 µM

O=C1CCCC2=C1C(c1[nH]ncc1Cl)N=C(Nc1nc3ccccc3o1)N2 (stereo unspecified)
inactive: Potency [6]
active: Potency [1] 10.5 µM | Potency [3] 23.5 µM | Potency [7] 2.96 µM | Potency [4] 0.0935 µM | Potency [5] 0.526 µM

O=C(C=Cc1ccc(/C=C/C(=O)Nc2ccc(C3=NCCN3)cc2)cc1)Nc1ccc(C2=NCCN2)cc1
active: Potency [6] 0.662 µM
inactive: viability [1] 118% | Potency [3] | Potency [7] | Potency [4] | Potency [10] | Potency [8]

Nc1nc2c(ncn2COCCO)c(=O)[nH]1
inactive: viability [1] 125% | Potency [3] | Potency [4] | Potency [5] | Potency [8] | Potency [6]
active: Potency [7] 18.7 µM | Potency [10] 23.5 µM

CCCS(=O)(=O)Nc1ccc(F)c(C(=O)c2c[nH]c3ncc(Cl)cc23)c1F
active: Potency [3] 10.5 µM | Potency [7] 18.7 µM | Potency [4] 14.8 µM | Potency [10] 11.8 µM
inactive: viability [1] 122% | Potency [6]

Cc1oncc1C(=O)Nc1ccc(C(F)(F)F)cc1
inactive: viability [1] 115% | Potency [5] | Potency [6]
active: Potency [3] 4.69 µM | Potency [7] 16.6 µM

CCOC(=O)C1=C[C@]2(CC)CCCN3CCc4c(n1c1ccccc41)[C@@H]32
active: Potency [1] 26.4 µM | Potency [3] 7.43 µM | Potency [7] 6.62 µM | Potency [4] 9.35 µM | Potency [5] 9.35 µM | Potency [10] 8.33 µM | Potency [8] 14.8 µM | Potency [6] 26.4 µM

CS(=O)(=O)c1cccc(CNc2nc(Nc3ccc4c(c3)CCC(=O)N4)ncc2C(F)(F)F)c1
active: Potency [1] 20.9 µM | Potency [3] 8.33 µM | Potency [7] 11.8 µM | Potency [4] 5.26 µM | Potency [5] 18.7 µM | Potency [8] 18.7 µM | Potency [6] 20.9 µM

CCCc1nc2c(C)cc(-c3nc4ccccc4n3C)cc2n1Cc1ccc(-c2ccccc2C(=O)O)cc1
inactive: viability [1] 142% | Potency [8] | Potency [6]
active: Potency [3] 23.5 µM | Potency [7] 20.9 µM | Potency [4] 16.6 µM | Potency [5] 11.8 µM

COc1ccc([C@@H]2CC(=O)c3c(O)cc(O[C@@H]4O[C@H](CO[C@@H]5O[C@@H](C)[C@H](O)[C@@H](O)[C@@H]5O)[C@@H](O)[C@H](O)[C@@H]4O)cc3O2)cc1O
active: Potency [3] 5.9 µM | Potency [7] 4.18 µM
inactive: viability [1] 111% and 110% | Potency [4] | Potency [10] | Potency [8] | Potency [6]

O=C(O)CCc1ccc(NCc2cccc(Oc3ccccc3)c2)cc1
inactive: viability [1] 111% | Potency [3] | Potency [7] | Potency [4] | Potency [5] | Potency [8] | Potency [6]

O=NN(CCCl)C(=O)NCCCl
inactive: viability [1] 118% | Potency [3] | Potency [7] | Potency [4] | Potency [5] | Potency [10] | Potency [8] | Potency [6]
